Among the data in PubChem BioAssay (NCATS) are Potency and z-score values, retold here.

Each structure is given as a SMILES string. Records with an inconclusive call do not appear. Activity calls are given as the source filed them.

A short description of this assay: qHTS for identification of novel therapeutic agents for treatment of microphthalmiaassociated transcription factor (MiT) renal cell carcinoma (RCC) (AID 1963991). The conditions noted are these: CellTiter-Glo, 48 h; for Potency: active = Z-AUC below -0.8 in all three lines; for z-score: stronger effect = lower value. An excerpt: PI: Marston Linehan Ph.D.
Urologic Oncology Branch, Center for Cancer Research (CCR)
National Cancer Institute (NCI), National Institute of Health (NIH), Bethesda, Maryland
MiT-Renal Cell Carcinoma (RCC) is characterized by genomic translocations involving microphthalmia-associated transcription factor (MiT) family members TFE3, TFEB, or MITF. MiT-RCC represents a specific subtype of sporadic RCC that is predominantly seen in young patients and can present with heterogeneous histological features making diagnosis challenging. Moreover, the disease biology of this aggressive cancer is poorly understood and there is no accepted standard of care therapy for patients with advanced disease. Tumor-derived cell lines have been established from human TFE3-RCC providing useful models for preclinical studies. TFE3-RCC tumor derived cell lines and their tissues of origin were characterized by IHC and gene expression analyses. An unbiased high-throughput drug screen was performed to identify novel therapeutic agents for treatment of MiT-RCC. Potential therapeutic candidates were validated in in vitro and in vivo preclinical studies. Mechanistic assays were conducted to confirm the on-target effects of drugs. The results of a high-throughput small molecule drug screen utilizing three TFE3-RCC tumor-derived cell lines identified five classes of agents with potential pharmacological efficacy, including inhibitors of phosphoinositide-3-kinase (PI3K) and mechanistic target of rapamycin (mTOR), and several additional agents, including the transcription inhibitor Mithramycin A. Upregulation of the cell surface marker GPNMB, a specific MiT transcriptional target, was confirmed in TFE3-RCC and evaluated as a therapeutic target using the GPNMB-targeted antibody-drug conjugate CDX-011. […] The results of the high-throughput drug screen and validation studies in TFE3-RCC tumor-derived cell lines have provided in vitro and in vivo preclinical data supporting the efficacy of the PI3K/mTOR inhibitor.
SEQUENCE No. (e.g., 1, 2, 3, etc.); […] (e.g., Cells, Incubation, Reagent, etc.); VALUE; DESCRIPTION.
1; Cells; 3 uL; white, solid-bottom Grenier assay plate.
2; Compounds; 23 nL; Kalypsis pin-tool (Wako USA).
3; Incubation; 48 hr; 37 C, 5% CO2, 95% humidity.
4; Reagent; 3 uL; CellTiter-Glo reagent (Promega).
5; Incubation; 15 min; room temperature.
6; Detection; Luminescence; ViewLux plate reader (PerkinElmer).
NOTES (numbers refer to Sequence numbers above)
1. Quantitative high-throughput screening (qHTS) of 1912 pharmacologically defined small molecule compounds was conducted on three TFE3-fusion cell lines bearing three different fusion partners (UOK109, UOK124, UOK145). Briefly, 500 cells in complete growth media were plated into white, solid-bottom, 1536-well tissue culture treated plates (Grenier Cat. 789173-F) using a Multidrop Combi cassette dispenser.
2. Twenty-three nanoliter of 1912 pharmacologically defined small molecule compounds of the NCATS Mechanism Interrogation PlatE (MIPE) version 4.0 were added to each assay plate using a Pintool Dispenser (Wako) equipped with 1536 pin head.
3. Plates were covered with stainless steel gasketed lids and incubated for 48 hours at standard cell culture conditions.
4. Viability was assessed by adding 3uL of CellTiter-Glo detection reagent (Promega).
5. Plates were covered with gasket lids and incubated for 15 minutes at room temperature.
6. Luminescence was measured on a ViewLux plate reader (PerkinElmer). Post-screen data processing used DMSO controls as 100% viability and empty wells as 0% viability and dose response curve fitting was done for all 11 concentrations for each compound.
(In general: In qHTS, concentration-response curves come from the screen itself.)

The mark [1] stands for this setting: TFE3-RCC UOK109 viability, measured here: UOK109 Z-AUC.
The mark [2] stands for this setting: TFE3-RCC viability, measured here: UOK124 Z-AUC.
The mark [3] stands for this setting: TFE3-RCC viability, measured here: UOK145 Z-AUC.
Potency is the fitted concentration of half-maximal effect.

Regarding `CC(C)n1nc(-c2ccc3oc(N)nc3c2)c2c(N)ncnc21`, the Potency (TFE3-RCC UOK109 viability) is 37.2 nM (active). Besides, the z-score is, setting by setting: under setting [1], -2.39; under setting [2], -2.58; under setting [3], -3.7.

`O=C1c2ccccc2-[n+]2ccc3c([nH]c4ccccc43)c21`: the Potency (TFE3-RCC UOK109 viability) was 1660 nM (active). The z-score runs as follows: under setting [1], -1.69; under setting [2], -2.04; under setting [3], -1.7.

Consider `CC(=NNC(=S)N1CCC1)c1ccccn1`, for which the Potency (TFE3-RCC UOK109 viability) is 3.32 nM (active). For the same compound, the z-score runs as follows: under setting [1], -4; under setting [2], -1.96; under setting [3], -2.39.

For the compound `O=c1c(-c2ccc(O)cc2)coc2cc(O[C@@H]3O[C@H](CO)[C@H](O)[C@H](O)[C@H]3O)ccc12`, the z-score reads like this: under setting [1], 0.945; under setting [2], 2.11; under setting [3], 1.28.

Take `O=C(OCC#CCSc1nnc(-c2cccc3ccccc23)o1)c1cc2ccccc2s1`: the z-score by setting is: under setting [1], 0.144; under setting [2], 0.66; under setting [3], 0.162.

On to `CC1CCC(C(=O)N(c2cc(C#CC(C)(C)C)sc2C(=O)O)C2CCC(O)CC2)CC1` (configuration not stated), for which the z-score was determined as 1.18 under setting [1], 1.68 under setting [2] and 0.196 under setting [3].

For the compound `Clc1ccc(-c2nc3sccn3c2C=NOCc2ccc(Cl)c(Cl)c2)cc1`, the z-score came out at 0.77 under setting [1], 0.598 under setting [2] and 0.227 under setting [3].

`CCOC(=O)O[C@]1(C(=O)OCCl)CC[C@@H]2[C@H]3CCC4=CC(=O)C=C[C@]4(C)[C@@H]3[C@@H](O)C[C@@]21C`: the z-score by setting is: under setting [1], 0.509; under setting [2], 0.837; under setting [3], 2.11.

Take `C[C@]12CC[C@@H]3c4ccc(O)cc4CC[C@H]3[C@H]1C[C@@H](O)[C@H]2O`: the z-score is, setting by setting: under setting [1], 1.3; under setting [2], 0.473; under setting [3], 0.59.

With `CO[C@H]1C=CO[C@@]2(C)Oc3c(C)c(O)c4c(O)c(c5c(c4c3C2=O)NC2(CCN(CC(C)C)CC2)N=5)=NC(=O)C(C)=CC=C[C@H](C)[C@H](O)[C@@H](C)[C@@H](O)[C@@H](C)[C@H](OC(C)=O)[C@H]1C`, the z-score was found to be 0.267 under setting [1], 0.0618 under setting [2] and 0.486 under setting [3].

For `CCc1ccc(C=C2SC(=S)NC2=O)cc1`, the z-score is, setting by setting: under setting [1], -0.104; under setting [2], 0.457; under setting [3], -0.976.

In the case of `Nc1ncnc2c1ncn2[C@@H]1O[C@H](CO)C[C@@H]1O`, the z-score is, setting by setting: under setting [1], 0.12; under setting [2], 0.223; under setting [3], 0.00458.

Turning to `C[N+]1(C)[C@@H]2CC(OC(=O)[C@H](CO)c3ccccc3)C[C@H]1[C@H]1O[C@@H]12` (some centres not stated), the z-score under setting [1] was 0.318, the z-score under setting [2] was 0.652 and the z-score under setting [3] turned out to be 0.553.
